In the library only some 2.3% were active in any assay of this set; here they are far more common.
DENV2 CPE: inhibitors of DENV2 cytopathic effect | DENV2-infected cells, cytopathic effect rescue, plate reader | hit rate 1.7% among 350,000 | CPE inhibition, % at 9.99 µM; in the data active = CPE inhibition above about 20%, passing the limit was not always enough; inconclusive = no clear call, values can overlap the other calls; tested in BHK-21 cells
Rtt109 HAT inh: inhibitors of Candida albicans Rtt109/Vps75 histone acetyltransferase | Q5AAJ8 | purified Rtt109/Vps75, ThioGlo CoA-SH fluorescence, 4 h | inhibition, % at 34.9 µM | hit rate 0.16% among 330,000;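 active = inhibition of at least 50% in every replicate; inconclusive = best replicate reaches 50% inhibition but some replicates fall short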
Target sequence (Q5AAJ8 whole entry, looked up): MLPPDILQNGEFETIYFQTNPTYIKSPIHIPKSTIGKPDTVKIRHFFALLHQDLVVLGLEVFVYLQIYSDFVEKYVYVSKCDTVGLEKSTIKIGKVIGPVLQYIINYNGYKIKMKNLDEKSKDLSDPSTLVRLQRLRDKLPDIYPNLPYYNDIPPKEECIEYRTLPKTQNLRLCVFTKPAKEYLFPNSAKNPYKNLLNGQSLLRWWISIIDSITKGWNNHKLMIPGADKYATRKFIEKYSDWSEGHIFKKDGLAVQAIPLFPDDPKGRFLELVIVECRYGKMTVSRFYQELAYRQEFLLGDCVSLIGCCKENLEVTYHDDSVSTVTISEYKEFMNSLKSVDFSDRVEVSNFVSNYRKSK
PDI inh: inhibitors of human protein disulfide isomerase. hit rate 0.052% among 350,000. AID 588391. inhibition, % at 10 µM. PDI insulin aggregation turbidity, A650, 90 min. P07237;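 active = mean inhibition across replicates of 30% or more, whatever share of single replicates reach that level; inconclusive = mean inhibition below 30% while every single replicate reaches 30%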
ERp5 block: inhibitors of human ERp5; ERp5 insulin aggregation, absorbance 650 nm, 90 min; AID 651711; hit rate 0.05% among 350,000; inhibition, % at 9.99 µM; Q15084;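 active = mean replicate inhibition above about 25%, with every replicate also reaching it, limit read from the data, passing the limit was not always enough; inconclusive = only one of those two criteria met; inactive = neither criterion met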
SIRT5 block: inhibitors of human sirtuin-5 desuccinylase; Q9NXA8; Purified SirT5, succinyl-peptide AMC, trypsin-coupled fluorescence; AID 652115; inhibition, % at 15 µM; hit rate 1.1% among 330,000; in the data active = inhibition above about 15%; inconclusive = no clear call, values can overlap the other calls
Large screens that a line does not name were inactive; ! = a repeat was not active.

COC(=O)[C@H]1[C@H](CO)[C@H]2Cn3c(cccc3=O)[C@@H]1N2Cc1nccs1	none (no result: Rtt109 HAT inh, PDI inh)
O=C1NC(=S)N(c2ccccc2)C(=O)/C1=C/c1ccco1	SIRT5 block 37.7
COc1ccc(C#Cc2ccc([C@@H]3[C@H]4CN(C(=O)Cc5cccnc5)CCCCN4[C@H]3CO)cc2)cc1	none (no result: Rtt109 HAT inh, PDI inh)
COc1ccc(C#Cc2ccc([C@H]3[C@H]4CN(C(=O)Cc5ccncc5)CCCCN4[C@H]3CO)cc2)cc1	none (no result: Rtt109 HAT inh, PDI inh)
COC(=O)C1=C(c2ccc(-c3ccccc3)c(F)c2)C[C@@H]2CC[C@H]1N2C(=O)NCCCOC(C)C	DENV2 CPE 24.8
COC(=O)C[C@@H]1CC[C@H]2NC[C@@H](O)COC[C@@H]2O1	none (no result: Rtt109 HAT inh, PDI inh, ERp5 block, SIRT5 block)
O=C(CCC(=O)N1C[C@H]2C[C@@H](C1)c1cccc(=O)n1C2)NCc1ccc(F)cc1	DENV2 CPE 81.0 (no result: PDI inh, SIRT5 block)
C[C@]12CCC3C(CC[C@H]4C[C@@H](O)CC[C@]34C)C1C[C@@H](Br)[C@@H]2O (stereo partly specified)	SIRT5 block 23.3 (no result: Rtt109 HAT inh, PDI inh)
CCC(=O)N1[C@@H]2c3ccc(C4=CCCC4)c(=O)n3C[C@H]1[C@H](CO)[C@H]2C(=O)OC	none (no result: Rtt109 HAT inh, PDI inh)
O=C(O)[C@H]1[C@H](CO)[C@H]2Cn3c(ccc(-c4cncnc4)c3=O)[C@@H]1N2C(=O)NC1CCCC1	none (no result: Rtt109 HAT inh, PDI inh)
CCN(CC)c1ccc(/C=C2\C(=O)NC(=O)N(CC3CCCO3)C2=O)cc1 (stereo unspecified)	none
O=C(CN1CC(c2ccccc2)CC1=O)Nc1ccccc1 (stereo unspecified)	DENV2 CPE 114.8 (no result: PDI inh, SIRT5 block)
O=[N+]([O-])c1cccc(CCl)c1	none (no result: DENV2 CPE, PDI inh, ERp5 block, SIRT5 block)
COC(=O)[C@@H]1[C@@H](CO)[C@@H]2Cn3c(ccc(C4=CCCC4)c3=O)[C@H]1N2S(=O)(=O)c1cn(C)cn1	none (no result: Rtt109 HAT inh, PDI inh)
COC(=O)[C@@H]1[C@@H](CO)[C@@H]2Cn3c(ccc(-c4ccncc4)c3=O)[C@H]1N2S(=O)(=O)c1ccccc1C	none (no result: Rtt109 HAT inh, PDI inh)
C[C@@H]1CN([C@@H](C)CO)C(=O)CCCn2nncc2CO[C@H]1CN(C)C(=O)Oc1ccc2ccccc2c1	DENV2 CPE 50.2! (no result: Rtt109 HAT inh)
CC(=O)N1[C@@H]2c3ccc(-c4cccc(C(=O)N(C)C)c4)c(=O)n3C[C@H]1[C@H](CO)[C@H]2C(=O)O	none (no result: Rtt109 HAT inh, PDI inh)
C[C@@H]1CN([C@H](C)CO)C(=O)CCCn2nncc2CO[C@H]1CN(C)C(=O)Oc1ccc2ccccc2c1	DENV2 CPE 56.4! (no result: Rtt109 HAT inh)
COc1ccc(SCC2CN(C)CCC2c2ccc(F)cc2)cc1 (stereo unspecified)	DENV2 CPE 25.0
COC(=O)C1=C(c2ccc3ccccc3c2)C[C@@H]2CC[C@H]1N2C(=O)NCCCOC(C)C	none
COC(=O)[C@H]1[C@H](CO)[C@H]2Cn3c(ccc(/C=C/c4ccccc4)c3=O)[C@@H]1N2Cc1ccccc1F	none (no result: Rtt109 HAT inh, PDI inh)
COc1ccc(-c2ccc([C@@H]3[C@@H](CO)N4CCCCN(C(=O)Cc5ccccc5)C[C@H]34)cc2)cc1	none (no result: DENV2 CPE, Rtt109 HAT inh, PDI inh)
COC(=O)[C@@H]1[C@@H](CO)[C@@H]2Cn3c(ccc(-c4ccccc4)c3=O)[C@H]1N2CC1CC1	none (no result: Rtt109 HAT inh, PDI inh)
COC(=O)C1=C(c2cccc(OCc3ccccc3)c2)C[C@@H]2CC[C@H]1N2C(=O)NCCCOC(C)C	SIRT5 block 26.7
COc1cccc(C2CCN(C)C2)c1 (stereo unspecified)	none (no result: Rtt109 HAT inh)
Cc1ccc(/C=C2\C(=O)NC(=O)N(CC3CCCO3)C2=O)s1 (stereo unspecified)	DENV2 CPE 29.9, Rtt109 HAT inh inconclusive
CCCN1[C@@H]2c3ccc(-c4ccccc4)c(=O)n3C[C@H]1[C@H](CO)[C@H]2C(=O)OC	none (no result: Rtt109 HAT inh, PDI inh)
CC(C)[C@H](NC(=O)N1C[C@H]2C[C@@H](C1)c1cccc(=O)n1C2)C(=O)Nc1ccccc1F	DENV2 CPE 58.2 (no result: PDI inh, SIRT5 block)
CCC1(CC)C(=N)N(C)C(=O)NC1=O	none (no result: DENV2 CPE)
CCOc1cccc(N2C(=O)/C(=C/c3ccco3)C(=O)NC2=S)c1	SIRT5 block 36.4
CCCCN1C(=N)C(CC)(CC)C(=O)NC1=O	DENV2 CPE 23.6
COc1ccc(OC(=O)N(C)C[C@H]2OCc3cnnn3CCCC(=O)N([C@@H](C)CO)C[C@H]2C)cc1	SIRT5 block 15.3! (no result: Rtt109 HAT inh)
CC12Cc3cn[nH]c3C=C1CCC1C2CCC2(C)C1CCC2(C)O (stereo unspecified)	SIRT5 block 34.9
COC(=O)[C@@H]1[C@@H](CO)[C@@H]2Cn3c(ccc(-c4cccc(OC)c4)c3=O)[C@H]1N2C(=O)c1ccccc1F	none (no result: Rtt109 HAT inh, PDI inh)
CC(C)CC#Cc1ccc([C@H]2[C@@H](CO)N3CCCCN(C(=O)Cc4ccccn4)C[C@H]23)cc1	none (no result: Rtt109 HAT inh, PDI inh)
Cc1ccc2c(c1N)C(=O)c1ccccc1C2=O	DENV2 CPE 30.5 (no result: PDI inh, SIRT5 block)

High-throughput results: PubChem, Broad Institute
